Experimental findings from PubChem BioAssay are described below.

One may read the inhibition as the change of the read-out against control, counted positive when it falls.

A short description of experiment [1]: antimalarial activity against Dd2 strain (AID 2302;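 active = growth inhibition above 50% at the single 2 µM test dose, taken to imply half-maximal potency below 2 µM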;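 note: 0% = DMSO untreated growth and 100% = chloroquine plus artemisinin killed control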). The conditions noted are these: P. falciparum Dd2 in RBCs, LDH growth readout, 72 h; at 2 µM; stronger effect = higher value.
A short description of experiment [2]: HepG2 cytotoxicity, primary screen, cytotoxicity control for P. falciparum antimalarial project, cell-based, ATP luminescence (AID 2303;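 active = inhibition above 50%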;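 note: 0% = DMSO wells and 100% = digitonin-killed cells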). The note with it: HepG2 viability, 24-48 h, at 10 µM, stronger effect = higher value.
In experiment [3] the target is L-lactate dehydrogenase (Plasmodium falciparum (isolate CDC / Honduras)) (UniProt Q27743). The experiment can be described thus: PfLDH activity inhibition – cell lysate, 3D7 strain, counter-screen for P. falciparum growth inhibition project (AID 2304).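 Note: 0% = vehicle and 100% = reference inhibitor.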 The note with it: P. falciparum 3D7 crude extract, LDH APAD/NBT absorbance; at 2 µM; stronger effect = higher value.
Experiment [4] is described as follows: inhibition of 3D7 malaria parasite growth – strain 3D7 (AID 2306).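 Note: 0% = DMSO wells and 100% = chloroquine plus artemisinin control wells.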 The conditions noted are these: P. falciparum 3D7 erythrocytic growth, LDH absorbance, 72 h; at 2 µM; stronger effect = higher value.
Experiment [5] addresses Calcium-dependent protein kinase 1 (Plasmodium falciparum (isolate 3D7)) (UniProt P62344). The experiment can be described thus: PfCDPK1 kinase inhibitors, biochemical, TCAMS library (AID 1159585; cut-off not given, nearly all actives have IC50 up to about 0.98 µM;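 note: inhibitors leave more ATP so luminescence rises with inhibition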). The note with it: recombinant PfCDPK1, Kinase-Glo ATP depletion luminescence. In general terms: Kinase-Glo measures the ATP left after a reaction by luminescence.
For experiment [6], the target named is Plasmodium falciparum protein kinase 6 (PK6, PF3D7_1337100) (UniProt Q8IDW1). The experiment in a line: PfPK6 kinase inhibitors, biochemical, TCAMS library (AID 1159586). The conditions noted are these: recombinant PfPK6, Kinase-Glo ATP depletion luminescence.
The target of experiment [7] is Protein kinase 7 (PK7), Plasmodium falciparum 3D7 (PF3D7_0213400) (UniProt Q7YTF7). The experiment in a line: inhibition of Plasmodium PK7 catalytic activity – biochemical, TCAMS antimalarial set, Kinase-Glo luminescence (AID 1159587). The conditions noted are these: recombinant PfPK7, Kinase-Glo ATP depletion luminescence.
The target of experiment [8] is Calcium-dependent protein kinase 4 (Plasmodium falciparum (isolate 3D7)) (UniProt Q8IBS5). The experiment can be described thus: PfCDPK4 kinase inhibitors, biochemical, TCAMS library (AID 1159588; cut-off not given, nearly all actives have IC50 up to about 0.91 µM). The conditions noted are these: recombinant PfCDPK4, Kinase-Glo ATP depletion luminescence.

A number with no mark means an inactive call. For some of these results: Potency and affinity values are given separately. Calls of active or inactive are those of the source. Unless noted, the rule behind the calls is not given here.

Sequence of L-lactate dehydrogenase (Plasmodium falciparum (isolate CDC / Honduras)) (Q27743 whole entry, looked up): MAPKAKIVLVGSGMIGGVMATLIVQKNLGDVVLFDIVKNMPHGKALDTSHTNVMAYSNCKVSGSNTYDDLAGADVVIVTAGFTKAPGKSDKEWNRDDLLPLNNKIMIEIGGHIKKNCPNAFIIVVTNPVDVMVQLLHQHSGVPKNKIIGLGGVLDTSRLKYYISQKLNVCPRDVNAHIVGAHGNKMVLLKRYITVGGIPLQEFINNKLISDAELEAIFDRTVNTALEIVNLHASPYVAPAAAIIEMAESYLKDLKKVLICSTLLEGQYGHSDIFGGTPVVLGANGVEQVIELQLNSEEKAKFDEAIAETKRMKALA
Sequence of Protein kinase 7 (PK7), Plasmodium falciparum 3D7 (PF3D7_0213400) (Q7YTF7 1-343): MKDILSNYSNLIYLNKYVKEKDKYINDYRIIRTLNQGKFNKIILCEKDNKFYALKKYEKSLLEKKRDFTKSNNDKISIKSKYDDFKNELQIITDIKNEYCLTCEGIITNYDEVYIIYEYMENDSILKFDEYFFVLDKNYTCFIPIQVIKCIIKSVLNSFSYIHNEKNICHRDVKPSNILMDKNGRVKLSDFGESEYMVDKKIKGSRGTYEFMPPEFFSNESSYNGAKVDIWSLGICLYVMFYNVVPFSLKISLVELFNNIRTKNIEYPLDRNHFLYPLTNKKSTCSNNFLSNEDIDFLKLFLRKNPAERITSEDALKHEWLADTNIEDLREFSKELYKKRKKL
Sequence of Calcium-dependent protein kinase 1 (Plasmodium falciparum (isolate 3D7)) (P62344 whole entry, looked up): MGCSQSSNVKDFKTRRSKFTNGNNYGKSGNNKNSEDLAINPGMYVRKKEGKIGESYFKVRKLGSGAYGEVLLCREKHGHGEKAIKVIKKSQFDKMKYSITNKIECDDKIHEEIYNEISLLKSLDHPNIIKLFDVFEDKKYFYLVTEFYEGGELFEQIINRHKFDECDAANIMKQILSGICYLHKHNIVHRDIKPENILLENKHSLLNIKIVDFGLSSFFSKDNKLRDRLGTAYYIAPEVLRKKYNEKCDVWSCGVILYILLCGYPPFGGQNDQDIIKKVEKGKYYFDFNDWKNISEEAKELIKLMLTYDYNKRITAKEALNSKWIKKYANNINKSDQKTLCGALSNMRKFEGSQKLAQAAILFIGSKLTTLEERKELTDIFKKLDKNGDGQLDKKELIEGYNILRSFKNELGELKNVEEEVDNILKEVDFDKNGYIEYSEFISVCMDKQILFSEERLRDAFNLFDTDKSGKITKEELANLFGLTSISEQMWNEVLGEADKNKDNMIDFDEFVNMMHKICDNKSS
Sequence of Plasmodium falciparum protein kinase 6 (PK6, PF3D7_1337100) (Q8IDW1 1-305): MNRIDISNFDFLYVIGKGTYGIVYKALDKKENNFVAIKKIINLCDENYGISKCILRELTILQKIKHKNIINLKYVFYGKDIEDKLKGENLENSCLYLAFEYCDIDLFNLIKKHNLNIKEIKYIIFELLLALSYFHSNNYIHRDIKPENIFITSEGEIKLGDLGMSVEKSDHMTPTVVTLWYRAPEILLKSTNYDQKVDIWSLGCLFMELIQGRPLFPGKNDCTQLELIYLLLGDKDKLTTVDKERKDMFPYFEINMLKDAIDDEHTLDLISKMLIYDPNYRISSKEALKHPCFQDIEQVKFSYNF
Sequence of Calcium-dependent protein kinase 4 (Plasmodium falciparum (isolate 3D7)) (Q8IBS5 whole entry, looked up): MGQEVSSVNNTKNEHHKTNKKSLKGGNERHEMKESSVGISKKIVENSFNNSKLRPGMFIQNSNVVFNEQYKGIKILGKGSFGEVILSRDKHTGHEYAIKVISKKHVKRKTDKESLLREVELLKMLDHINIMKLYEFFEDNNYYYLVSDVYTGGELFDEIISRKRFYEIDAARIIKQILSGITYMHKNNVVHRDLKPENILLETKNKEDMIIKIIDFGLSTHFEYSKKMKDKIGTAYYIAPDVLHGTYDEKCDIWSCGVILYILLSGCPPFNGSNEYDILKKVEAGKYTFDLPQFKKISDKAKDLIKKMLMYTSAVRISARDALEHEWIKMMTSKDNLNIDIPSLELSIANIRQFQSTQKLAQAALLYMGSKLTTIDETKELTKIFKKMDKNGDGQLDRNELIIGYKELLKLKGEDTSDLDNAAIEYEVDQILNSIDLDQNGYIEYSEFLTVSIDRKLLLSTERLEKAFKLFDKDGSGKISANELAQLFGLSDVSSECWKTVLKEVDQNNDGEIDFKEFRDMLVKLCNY

With `CNC(=O)c1cnc(Nc2ccc(OCC(O)CN(C)C)cc2)nc1Nc1cccc([N+](=O)[O-])c1` (stereo not given), the growth inhibition in experiment [1] is 94% (active); in experiment [4], 100% (active). In addition, the figures for the inhibition in experiment [2] and in experiment [3] were 52% (active) and -1%, respectively. Further, the outcome in experiment [5], in experiment [6], in experiment [7] and in experiment [8] was inactive.

Consider `Cn1c2c(c3ccccc31)CN(CCC1(c3ccc(Cl)c(Cl)c3)CN(C(=O)Cc3ccccc3)CCO1)CC2` (stereo not given), for which the growth inhibition in experiment [1] is 91% (active); in experiment [4], 95% (active). Moreover, the inhibition in experiment [2] was 22%; in experiment [3] it was 0%. The result in experiment [5], in experiment [6], in experiment [7] and in experiment [8] was inactive.

Turning to `CCc1c[nH]c2c(N3CCCC3=O)cc(C(=O)N[C@@H](Cc3ccccc3)[C@H](O)CNC(C)(C)c3cccc(C(F)(F)F)c3)cc12`, the figures for the growth inhibition in experiment [1] and in experiment [4] were 99% (active) and 98% (active), respectively. The inhibition is 10% in experiment [2] and 1% in experiment [3]. Further, the result in experiment [5], in experiment [6], in experiment [7] and in experiment [8] was inactive.

`COc1ccc(CNCc2ccc(-c3ccc(-c4nc5c(C)cccc5[nH]4)s3)cc2)cc1`: the growth inhibition in experiment [1] is 89% (active); in experiment [4], 100% (active). The inhibition is 54% (active) in experiment [2] and 3% in experiment [3]. Moreover, the result in experiment [5], in experiment [6], in experiment [7] and in experiment [8] was inactive.

For `CC(O)C1CCCCN1C(=O)c1cccc(-c2cccc(-c3nc4ccc(F)cc4[nH]3)c2)c1` (stereo not given), the growth inhibition in experiment [1] was 99% (active); in experiment [4], 101% (active). In addition, the inhibition is 42% in experiment [2] and -2% in experiment [3]. Further, the outcome in experiment [5], in experiment [6], in experiment [7] and in experiment [8] was inactive.

In the case of `COc1ccccc1C1CN(Cc2coc3ccccc3c2=O)Cc2ccccc2O1` (stereo not given), the growth inhibition in experiment [1] was 61% (active); in experiment [4], 87% (active). In addition, the inhibition in experiment [2] is 4%; in experiment [3], 2%. The outcome in experiment [5], in experiment [6], in experiment [7] and in experiment [8] was inactive.

For the molecule `CCN(CC)CCCC(C)Nc1ccnc2ccc(OC)cc12` (stereo not given), the results for the growth inhibition in experiment [1] and in experiment [4] were -3% and 102% (active), respectively. For the same molecule, the inhibition in experiment [2] was 7%; in experiment [3], -2%. Moreover, the outcome in experiment [5], in experiment [6], in experiment [7] and in experiment [8] was inactive.

`OC(CNc1ccnc(Nc2cccc(OCCCN3CCOCC3)c2)n1)c1ccccc1` (stereo not given): the figures for the growth inhibition in experiment [1] and in experiment [4] were 25% and 97% (active), respectively. Besides, the inhibition in experiment [2] was 48%; in experiment [3], -4%. For the same molecule, the result in experiment [5], in experiment [6], in experiment [7] and in experiment [8] was inactive.

For `CCC(C)CNC(=O)CN1CN(c2ccccc2)C2(CCN(C(=O)c3ccc(Br)cc3)CC2)C1=O` (stereo not given), the growth inhibition in experiment [1] and in experiment [4] was 88% (active) each time. Also, the results for the inhibition in experiment [2] and in experiment [3] were 10% and -2%, respectively. Moreover, the result in experiment [5], in experiment [6], in experiment [7] and in experiment [8] was inactive.

As for `c1ccc(CN2CCC(NCc3ccccc3-c3cccc(CNC4CCCC4)c3)CC2)cc1`, the results for the growth inhibition in experiment [1] and in experiment [4] were 59% (active) and 101% (active), respectively. Moreover, the inhibition was 35% in experiment [2] and 6% in experiment [3]. The result in experiment [5], in experiment [6], in experiment [7] and in experiment [8] was inactive.

In the case of `O=S(=O)(c1ccc(OCc2ccc(Cl)cc2)cc1)c1cc2c(cc1OCc1ccccc1)CCN(C1CCC1)CC2`, the growth inhibition was 13% in experiment [1] and 89% (active) in experiment [4]. The inhibition in experiment [2] is 17%; in experiment [3] it was 6%. Moreover, the result in experiment [5], in experiment [6], in experiment [7] and in experiment [8] was inactive.

Take `Nc1nc(N)c2c(ccc3c2ccn3Cc2ccccc2)n1`: the figures for the growth inhibition in experiment [1] and in experiment [4] were 94% (active) and 96% (active), respectively. In addition, the inhibition in experiment [2] is 64% (active); in experiment [3], -8%. In addition, the result in experiment [5], in experiment [6], in experiment [7] and in experiment [8] was inactive.

As to `Cc1ccc(Cc2cnc(CN3CCCCC3)c(O)c2)cc1`, the growth inhibition in experiment [1] is 75% (active); in experiment [4], 93% (active). Further, the values for the inhibition in experiment [2] and in experiment [3] were 4% and 1%, respectively. The result in experiment [5], in experiment [6], in experiment [7] and in experiment [8] was inactive.

Take `COc1cc(NC(=O)c2sc(-c3ccc(Cl)cc3)cc2NC(=O)c2cccc(N(C)C)c2)ccc1OCCN1CCCC1`: the growth inhibition in experiment [1] was 67% (active); in experiment [4], 99% (active). Further, the values for the inhibition in experiment [2] and in experiment [3] were 49% and -3%, respectively. The outcome in experiment [5], in experiment [6], in experiment [7] and in experiment [8] was inactive.

As to `COc1cc(F)c2nccc([C@@H](O)CN3CC[C@H](NCc4ccc5c(n4)NC(=O)CS5)[C@H](F)C3)c2c1`, the growth inhibition was 80% (active) in experiment [1] and 87% (active) in experiment [4]. Moreover, the results for the inhibition in experiment [2] and in experiment [3] were 32% and 5%, respectively. Besides, the result in experiment [5], in experiment [6], in experiment [7] and in experiment [8] was inactive.

With `Cc1cccc2[nH]c(-c3cccc(-c4ccc(NC(=O)Cc5ccon5)cc4)c3)nc12`, the figures for the growth inhibition in experiment [1] and in experiment [4] were 38% and 87% (active), respectively. For the same molecule, the inhibition in experiment [2] was 34%; in experiment [3] it was 2%. Further, the outcome in experiment [5], in experiment [6], in experiment [7] and in experiment [8] was inactive.

For the molecule `COc1ccc2nccc([C@@H](O)CN3CCC(NC(=O)/C=C/c4cc([N+](=O)[O-])ccc4OC)CC3)c2c1`, the growth inhibition was 76% (active) in experiment [1] and 99% (active) in experiment [4]. Also, the results for the inhibition in experiment [2] and in experiment [3] were 12% and -1%, respectively. The outcome in experiment [5], in experiment [6], in experiment [7] and in experiment [8] was inactive.

As for `CC(=O)Nc1ccc2[nH]cc(C3CCN(CC4CCN(C(=O)/C=C/c5ccc(Cl)c(Cl)c5)CC4)CC3)c2n1`, the growth inhibition was 99% (active) in experiment [1] and 100% (active) in experiment [4]. Besides, the results for the inhibition in experiment [2] and in experiment [3] were 21% and -2%, respectively. Further, the result in experiment [5], in experiment [6], in experiment [7] and in experiment [8] was inactive.

Take `Cc1cccc2[nH]c(-c3ccc(-c4ccc(NC(=O)C(=O)c5cccn5C)cc4)cc3)nc12`: the growth inhibition in experiment [1] is 15%; in experiment [4] it was 95% (active). The figures for the inhibition in experiment [2] and in experiment [3] were 40% and 8%, respectively. Further, the result in experiment [5], in experiment [6], in experiment [7] and in experiment [8] was inactive.

For `COc1ccc(NC(=O)c2ccc(Br)c(C)c2)cc1N1CCN(Cc2ccccc2)CC1`, the growth inhibition in experiment [1] was 3%; in experiment [4], 95% (active). Also, the inhibition in experiment [2] was -2%; in experiment [3], 0%. Also, the outcome in experiment [5], in experiment [6], in experiment [7] and in experiment [8] was inactive.
